Data on 39 compounds can be found in PubChem BioAssay AID720650 (Broad Institute, 2013).

Molecules are shown by their SMILES. Unmarked numbers belong to inactive results. The source made the active and inactive calls. How the calls were made is not given here. A value given as a limit tells only on which side of the number the result lay.

A short description of this assay: C difficile toxins, biochemical counterscreen, UDPG substrate absence, confirmatory dose response (AID 720650). As to conditions: series mostly up to 19.5 µM; activity change, negative = inhibition: at the top concentration. (In general: Counterscreens check selectivity or assay interference.)
For `Nc1ccc(Sc2ccc(N)cc2)cc1`, the half-maximal activity concentration (AC50) was 3.22 µM (active). With `CCc1ccccc1NC(=S)N(Cc1ccc(C(=O)O)cc1)Cc1ccc(OC)c(OC)c1`, the “activity change, negative = inhibition” value was -12.3%. Regarding `CCCNC(=O)C1CC(=O)N(c2ccc(OCC)cc2)C1` (centres undefined), the “activity change, negative = inhibition” value is -3.69%. The same measure, in the same setting: next, `COC(=O)C1=C(c2ccc(OCc3ccccc3)cc2)C[C@@H]2CC[C@H]1N2C(=O)NCCCc1ccccc1`: -7.81%. As for `O=C(Nc1ccc(N2CCOCC2)c(Cl)c1)c1ccc(Cl)cc1`, the AC50 is 12.3 µM (active). On to `C[C@H](NC(=O)c1cc2c(cn1)[nH]c1ccccc12)C(=O)O`, for which the “activity change, negative = inhibition” value is -1.98%.

As for `COc1cc(/C=N/NC(=O)C2(O)c3ccccc3-c3ccccc32)ccc1O`, the “activity change, negative = inhibition” value was -11.3%. Take `O=C(O)c1ccccc1C(=O)c1ccc2c(c1)N(Cc1cccc(F)c1)C(=O)CO2`: the AC50 was 19 µM (active).

On to `NC(=O)CC(NC(=O)c1ccccc1)c1ccc(NCCc2ccc(F)cc2)c([N+](=O)[O-])c1` (centres undefined), for which the “activity change, negative = inhibition” value was -15.4%.

On to `CNC(=O)C1CCN(S(=O)(=O)c2c(C)noc2/C=C/c2ccc(C)cc2)CC1`, for which the “activity change, negative = inhibition” value was -2.85%. `Cc1ccc(S(=O)(=O)N2CC(CO)=CCC2c2ccccc2)cc1` (centres undefined): the AC50 was 8.79 µM (active).

As to `Cn1c(=O)c2c([nH]c(=S)n2Cc2ccc(Cl)cc2)n(C)c1=O`, the “activity change, negative = inhibition” value is -22.4%.

As for `Cc1ccc(C2=NS(=O)(=O)N(C)C(C(=O)NCc3ccccc3)=C2)cc1`, the “activity change, negative = inhibition” value is -8.53%. The same measure, in the same setting: next, `COc1ccc(N2CCN(CCNC(=O)Nc3cc(Cl)ccc3OC)CC2)cc1`: -14.5%. Consider `COc1ccc(/C=N/n2c(-c3cc(C)[nH]n3)n[nH]c2=S)cc1OC`, for which the AC50 was > 39 µM. Still for that read-out and setting: next, `O=C(C[n+]1ccccc1)N/N=C/c1ccc(O)cc1`: 20.2 µM (active). `O=C(N/N=C/c1cccc([N+](=O)[O-])c1)c1ccc(Br)cc1`: the “activity change, negative = inhibition” value is -2.73%. For the compound `COCC(=O)N1CC[C@@H]2[C@@H](CO)N(C)c3ccc(-c4ccccc4)cc3[C@@H]21`, the AC50 is 3.88 µM (active). As for `COc1ccc(/C=C2\CCCCC2=O)cc1`, the “activity change, negative = inhibition” value was -1.74%. `CS(=O)(=O)N1CCc2cc(C(=O)Nc3ccc(O)cc3)ccc21`: the AC50 is 14.8 µM (active).

With `Cc1cccc(/C=C/c2onc(C)c2S(=O)(=O)N2CCC(C(=O)N3CCC(C)CC3)CC2)c1`, the “activity change, negative = inhibition” value was -4.09%. The same measure, in the same setting: the value for `COc1ccc2cc3c(nc2c1)OCC3` was -17.2%; that for `CC1(C)O[C@@H]2[C@H](O1)[C@@H](COS(=O)(=O)O)O[C@H]2n1c(=S)[nH]c2c(=O)[nH]c(N)nc21` was -22.6%. On to `Cc1ccc(C(=O)Nc2ncc([N+](=O)[O-])s2)cc1`, for which the AC50 is > 39 µM. For the compound `COc1ccc(CNC(=O)C2CCN(S(=O)(=O)c3c(C)noc3/C=C/N(C)C)CC2)cc1`, the “activity change, negative = inhibition” value is -8.74%. In the case of `CN(C(=O)COC(=O)CNC(=O)c1ccccc1Cl)c1ccccc1`, the “activity change, negative = inhibition” value is -13.6%. Turning to `O=C1OCC/C1=C\c1ccc(O)cc1`, the AC50 is 9.75 µM (active).

In the case of `CCOc1ccc(/C=N/n2nnnc2N)cc1O`, the “activity change, negative = inhibition” value is 5.99%.

In the case of `CN1C(=O)c2cc(NC(=O)c3cccc(F)c3)ccc2OC[C@@H]2O[C@@H](CC(=O)NCC3CCCCC3)CC[C@H]21`, the AC50 result was “inactive”. `Cc1ccc2nc(-c3ccc4c(c3)OCCO4)cn2c1`: the AC50 is 12.4 µM (active). As to `O=C(Nc1ccc(O)cc1)/C(=C/c1ccco1)NC(=O)c1ccccc1`, the AC50 is 14.7 µM (active). In the case of `COC(=O)C(Cc1ccccc1)NC(=O)CSc1nc(C)cc(=O)[nH]1` (centres undefined), the “activity change, negative = inhibition” value is 0.635%. In the case of `COc1ccc(C(=O)NC(CC(=O)O)c2cc([N+](=O)[O-])ccc2Cl)c(SC)c1` (centres undefined), the “activity change, negative = inhibition” value was 8.05%.

In the case of `CCOc1ccccc1/C=C/c1onc(C)c1S(=O)(=O)N1CCC(C(=O)N2CCCCCC2)CC1`, the “activity change, negative = inhibition” value is -16.1%. On to `CN1c2ccc(-c3ccccc3)cc2[C@H]2[C@H](CCN2C(=O)CN2CCOCC2)[C@H]1CO`, for which the AC50 is 7.83 µM (active).

As for `COCCn1c(NC(=S)NC(=O)C2CC2)cc(=O)[nH]c1=O`, the “activity change, negative = inhibition” value is -10.3%. For `CCC(=Nc1ccccc1)C1=C(O)CCCC1=O`, the “activity change, negative = inhibition” value is -6.94%. For the compound `O=c1c(OC2OC(CO)C(O)C(O)C2O)c(-c2ccc(O)c(O)c2)oc2cc(O)cc(O)c12` (centres undefined), the “activity change, negative = inhibition” value is -10.2%. On the same count and under the same terms, the value for `Cc1ccc(/C=C/c2onc(C)c2S(=O)(=O)N2CCC(C(=O)N3CCN(C)CC3)CC2)cc1` was -9.58%.

What is called AC50 is the concentration giving half of the maximal activity seen.
